From paper PMC7862700, “An all-to-all approach to the identification of sequence-specific readers for epigenetic DNA modifications on cytosine”

Experiments:
Assay in all cases: DAPPL (digital affinity profiling via proximity ligation, sequencing); 10 mM Tris-HCl pH 7.5, 50 mM NaCl, 1 mM DTT, 4% glycerol, room temperature, 30 min; GST-TFs on glutathione beads, 16-mer random dsDNA library, 0.1% formaldehyde crosslink after washing; high values mean tight binding
Conditions in all cases: protein: recombinant; tags: N-terminal GST; dsDNA, one strand shown
[1] = molecular target: T1, FLI1 (Homo sapiens, UniProt Q01543 1-452)
T1 sequence: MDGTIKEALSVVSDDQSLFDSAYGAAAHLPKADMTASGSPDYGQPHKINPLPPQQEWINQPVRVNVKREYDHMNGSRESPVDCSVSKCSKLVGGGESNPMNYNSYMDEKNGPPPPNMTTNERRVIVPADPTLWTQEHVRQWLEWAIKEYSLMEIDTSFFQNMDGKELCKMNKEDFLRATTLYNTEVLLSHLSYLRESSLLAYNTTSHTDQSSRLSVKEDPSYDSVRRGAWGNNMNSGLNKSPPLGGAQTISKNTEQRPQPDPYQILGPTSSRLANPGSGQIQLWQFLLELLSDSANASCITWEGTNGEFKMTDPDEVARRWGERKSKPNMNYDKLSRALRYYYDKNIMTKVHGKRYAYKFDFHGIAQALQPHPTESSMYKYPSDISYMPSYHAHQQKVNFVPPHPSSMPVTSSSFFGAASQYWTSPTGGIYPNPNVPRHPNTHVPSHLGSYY
How it was run: (§1)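 Yeast served to express human transcription factors as GST fusions, which were then captured on glutathione beads and labelled with DNA barcodes. Pooled with a tag-only sample, they were incubated with 200 nmole of a 16-mer random double-stranded DNA library for 30 min at room temperature in Tris/NaCl/DTT/glycerol buffer, washed, crosslinked with 0.1% formaldehyde, ligated by proximity, amplified by PCR and sequenced. Dividing each hexamer's read frequency for a factor by its frequency for the tag-only sample gives the binding signal.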

[2] = molecular target: T2, ELK1 (Homo sapiens, UniProt P19419 1-428)
T2 sequence: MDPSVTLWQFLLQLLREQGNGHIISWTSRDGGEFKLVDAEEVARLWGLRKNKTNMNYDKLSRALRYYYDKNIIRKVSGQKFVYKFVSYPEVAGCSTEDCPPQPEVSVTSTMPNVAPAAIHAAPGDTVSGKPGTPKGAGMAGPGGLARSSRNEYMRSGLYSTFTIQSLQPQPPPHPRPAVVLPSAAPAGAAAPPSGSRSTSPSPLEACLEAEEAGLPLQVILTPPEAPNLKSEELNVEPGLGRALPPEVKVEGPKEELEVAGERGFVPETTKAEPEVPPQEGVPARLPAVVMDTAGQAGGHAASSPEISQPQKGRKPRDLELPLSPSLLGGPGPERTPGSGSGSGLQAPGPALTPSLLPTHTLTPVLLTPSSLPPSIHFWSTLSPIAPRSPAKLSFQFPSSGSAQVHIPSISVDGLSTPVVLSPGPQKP
How it was run: as §1

[3] = molecular target: T3, ERG (Homo sapiens, UniProt P11308 1-479)
T3 sequence: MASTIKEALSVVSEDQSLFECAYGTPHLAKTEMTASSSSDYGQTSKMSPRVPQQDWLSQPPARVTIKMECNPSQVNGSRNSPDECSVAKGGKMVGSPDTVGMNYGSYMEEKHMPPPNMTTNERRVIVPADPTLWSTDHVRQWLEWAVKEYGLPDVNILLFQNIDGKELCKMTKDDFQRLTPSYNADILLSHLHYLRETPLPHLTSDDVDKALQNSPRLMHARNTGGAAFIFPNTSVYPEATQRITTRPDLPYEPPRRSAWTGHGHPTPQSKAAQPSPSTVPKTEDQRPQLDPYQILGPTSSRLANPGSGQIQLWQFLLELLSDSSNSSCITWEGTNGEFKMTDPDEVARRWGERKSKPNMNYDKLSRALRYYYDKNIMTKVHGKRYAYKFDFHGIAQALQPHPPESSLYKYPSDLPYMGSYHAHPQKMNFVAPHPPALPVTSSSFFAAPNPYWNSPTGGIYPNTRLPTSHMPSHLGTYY
How it was run: as §1

[4] = molecular target: ELF1 (Homo sapiens, UniProt P32519 1-619)
ELF1, sequence (P32519 whole entry): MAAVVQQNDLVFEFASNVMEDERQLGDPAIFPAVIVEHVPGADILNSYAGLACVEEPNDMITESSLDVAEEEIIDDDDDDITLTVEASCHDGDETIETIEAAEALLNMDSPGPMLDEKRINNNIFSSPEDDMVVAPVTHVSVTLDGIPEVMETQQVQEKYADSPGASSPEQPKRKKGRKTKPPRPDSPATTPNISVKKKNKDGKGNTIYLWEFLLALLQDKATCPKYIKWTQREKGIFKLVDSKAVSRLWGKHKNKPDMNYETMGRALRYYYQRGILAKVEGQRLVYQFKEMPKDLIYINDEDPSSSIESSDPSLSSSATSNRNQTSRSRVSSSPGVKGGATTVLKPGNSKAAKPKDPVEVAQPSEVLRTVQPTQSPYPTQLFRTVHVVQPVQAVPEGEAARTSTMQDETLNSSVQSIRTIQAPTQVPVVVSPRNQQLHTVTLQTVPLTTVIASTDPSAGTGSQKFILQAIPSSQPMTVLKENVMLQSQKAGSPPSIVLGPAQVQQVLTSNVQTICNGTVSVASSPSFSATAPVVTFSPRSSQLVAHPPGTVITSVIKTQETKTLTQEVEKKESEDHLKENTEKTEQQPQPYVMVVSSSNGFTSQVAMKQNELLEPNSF
How it was run: as §1

[5] = molecular target: T4, EHF (Homo sapiens, UniProt Q9NZC4 1-300)
T4 sequence: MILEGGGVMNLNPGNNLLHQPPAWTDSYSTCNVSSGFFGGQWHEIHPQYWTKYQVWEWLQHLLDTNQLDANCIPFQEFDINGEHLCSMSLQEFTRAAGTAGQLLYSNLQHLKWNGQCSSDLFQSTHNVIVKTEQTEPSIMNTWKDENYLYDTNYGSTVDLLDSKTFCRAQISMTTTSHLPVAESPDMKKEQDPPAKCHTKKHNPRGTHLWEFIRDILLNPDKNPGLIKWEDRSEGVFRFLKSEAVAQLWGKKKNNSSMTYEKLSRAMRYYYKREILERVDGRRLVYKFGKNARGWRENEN
How it was run: as §1

[6] = molecular target: SPI1 (Homo sapiens, UniProt P17947 1-270)
How it was run: as §1

[7] = molecular target: SPIB (Homo sapiens, UniProt Q01892 1-262)
SPIB, sequence (Q01892 whole entry): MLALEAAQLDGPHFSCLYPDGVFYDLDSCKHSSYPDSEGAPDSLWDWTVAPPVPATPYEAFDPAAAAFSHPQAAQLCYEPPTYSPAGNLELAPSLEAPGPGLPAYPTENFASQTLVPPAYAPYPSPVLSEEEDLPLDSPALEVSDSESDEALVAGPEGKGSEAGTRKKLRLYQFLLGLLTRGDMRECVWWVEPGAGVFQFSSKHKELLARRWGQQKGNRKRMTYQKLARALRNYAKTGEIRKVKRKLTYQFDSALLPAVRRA
How it was run: as §1

[8] = molecular target: T5, ELK3 (Homo sapiens, UniProt P41970 1-407)
T5 sequence: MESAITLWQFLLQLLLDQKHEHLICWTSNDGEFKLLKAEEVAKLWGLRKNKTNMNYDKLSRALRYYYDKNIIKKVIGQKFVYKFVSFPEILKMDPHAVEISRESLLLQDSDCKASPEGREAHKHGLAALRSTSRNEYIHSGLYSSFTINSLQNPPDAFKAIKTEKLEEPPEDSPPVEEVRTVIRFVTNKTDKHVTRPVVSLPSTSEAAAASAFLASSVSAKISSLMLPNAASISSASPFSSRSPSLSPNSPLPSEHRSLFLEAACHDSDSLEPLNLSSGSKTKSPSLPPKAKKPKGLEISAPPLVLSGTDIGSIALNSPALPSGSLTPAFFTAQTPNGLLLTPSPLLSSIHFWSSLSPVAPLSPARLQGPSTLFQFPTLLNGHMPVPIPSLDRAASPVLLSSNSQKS
How it was run: as §1

[9] = molecular target: T6, SPIC (Homo sapiens, UniProt Q8N5J4 1-248)
T6 sequence: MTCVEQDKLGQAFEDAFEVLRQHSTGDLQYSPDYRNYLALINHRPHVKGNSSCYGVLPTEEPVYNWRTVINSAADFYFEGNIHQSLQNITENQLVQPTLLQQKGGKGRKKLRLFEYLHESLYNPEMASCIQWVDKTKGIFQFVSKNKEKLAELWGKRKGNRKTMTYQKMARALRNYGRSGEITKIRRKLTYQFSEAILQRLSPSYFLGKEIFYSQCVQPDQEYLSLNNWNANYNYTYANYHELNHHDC
How it was run: as §1

[10] = molecular target: ELF4 (Homo sapiens, UniProt Q99607 1-663)
ELF4, sequence (Q99607 whole entry): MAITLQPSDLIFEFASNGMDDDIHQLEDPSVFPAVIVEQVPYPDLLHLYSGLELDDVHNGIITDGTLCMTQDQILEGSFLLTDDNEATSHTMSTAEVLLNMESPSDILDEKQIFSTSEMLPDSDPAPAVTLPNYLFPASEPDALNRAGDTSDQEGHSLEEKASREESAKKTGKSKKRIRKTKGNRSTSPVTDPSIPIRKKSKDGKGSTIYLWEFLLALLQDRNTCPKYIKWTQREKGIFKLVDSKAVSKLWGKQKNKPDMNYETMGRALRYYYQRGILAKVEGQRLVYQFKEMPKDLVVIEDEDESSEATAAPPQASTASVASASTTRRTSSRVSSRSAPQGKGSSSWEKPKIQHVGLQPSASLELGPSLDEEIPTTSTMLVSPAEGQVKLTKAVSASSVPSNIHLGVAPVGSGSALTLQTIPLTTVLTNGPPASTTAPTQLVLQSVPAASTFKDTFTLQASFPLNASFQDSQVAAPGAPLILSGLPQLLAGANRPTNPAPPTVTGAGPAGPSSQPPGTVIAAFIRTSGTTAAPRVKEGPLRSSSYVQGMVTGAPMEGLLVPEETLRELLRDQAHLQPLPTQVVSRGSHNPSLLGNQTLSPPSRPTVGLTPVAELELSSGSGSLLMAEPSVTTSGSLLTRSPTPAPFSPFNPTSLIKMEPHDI
How it was run: as §1

[11] = molecular target: T7, ELK4 (Homo sapiens, UniProt P28324-2 1-405)
T7 sequence: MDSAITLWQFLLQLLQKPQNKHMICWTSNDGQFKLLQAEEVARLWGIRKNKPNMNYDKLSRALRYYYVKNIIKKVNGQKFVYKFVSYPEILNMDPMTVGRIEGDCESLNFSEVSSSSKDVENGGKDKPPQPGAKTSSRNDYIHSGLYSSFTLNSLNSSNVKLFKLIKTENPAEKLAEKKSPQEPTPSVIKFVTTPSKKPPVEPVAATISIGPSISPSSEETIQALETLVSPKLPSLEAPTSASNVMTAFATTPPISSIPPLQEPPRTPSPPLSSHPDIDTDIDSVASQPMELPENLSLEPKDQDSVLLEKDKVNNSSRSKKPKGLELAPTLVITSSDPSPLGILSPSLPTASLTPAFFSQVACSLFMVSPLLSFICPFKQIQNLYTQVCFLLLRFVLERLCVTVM
How it was run: as §1

[12] = molecular target: T8, ELF3 (Homo sapiens, UniProt P78545 1-371)
T8 sequence: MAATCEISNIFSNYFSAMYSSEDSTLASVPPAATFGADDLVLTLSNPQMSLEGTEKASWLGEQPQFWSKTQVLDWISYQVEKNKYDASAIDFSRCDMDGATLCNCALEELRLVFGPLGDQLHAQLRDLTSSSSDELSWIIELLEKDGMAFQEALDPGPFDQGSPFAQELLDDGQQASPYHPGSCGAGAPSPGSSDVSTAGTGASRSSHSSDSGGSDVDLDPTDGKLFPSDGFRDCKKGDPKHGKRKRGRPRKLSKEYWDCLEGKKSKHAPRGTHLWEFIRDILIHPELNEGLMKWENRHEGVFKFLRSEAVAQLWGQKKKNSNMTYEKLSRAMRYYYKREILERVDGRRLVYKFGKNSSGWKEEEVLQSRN
How it was run: as §1

[13] = molecular target: ETV1 (Homo sapiens, UniProt P50549 1-477)
ETV1, sequence (P50549 whole entry): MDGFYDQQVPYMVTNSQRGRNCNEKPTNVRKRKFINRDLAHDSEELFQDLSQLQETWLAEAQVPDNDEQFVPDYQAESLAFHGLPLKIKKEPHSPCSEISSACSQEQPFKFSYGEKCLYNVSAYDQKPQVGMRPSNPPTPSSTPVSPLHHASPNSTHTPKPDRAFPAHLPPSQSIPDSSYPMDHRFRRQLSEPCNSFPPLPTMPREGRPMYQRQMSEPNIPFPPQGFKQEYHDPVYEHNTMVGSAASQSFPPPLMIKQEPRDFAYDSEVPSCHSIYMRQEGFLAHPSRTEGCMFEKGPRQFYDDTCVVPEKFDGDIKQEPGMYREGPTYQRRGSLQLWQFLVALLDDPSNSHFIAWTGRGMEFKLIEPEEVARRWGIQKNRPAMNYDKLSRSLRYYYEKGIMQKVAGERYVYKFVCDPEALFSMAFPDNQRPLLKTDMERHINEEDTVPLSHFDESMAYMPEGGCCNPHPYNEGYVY
How it was run: as §1

[14] = molecular target: T9, ERF (Homo sapiens, UniProt P50548 1-548)
T9 sequence: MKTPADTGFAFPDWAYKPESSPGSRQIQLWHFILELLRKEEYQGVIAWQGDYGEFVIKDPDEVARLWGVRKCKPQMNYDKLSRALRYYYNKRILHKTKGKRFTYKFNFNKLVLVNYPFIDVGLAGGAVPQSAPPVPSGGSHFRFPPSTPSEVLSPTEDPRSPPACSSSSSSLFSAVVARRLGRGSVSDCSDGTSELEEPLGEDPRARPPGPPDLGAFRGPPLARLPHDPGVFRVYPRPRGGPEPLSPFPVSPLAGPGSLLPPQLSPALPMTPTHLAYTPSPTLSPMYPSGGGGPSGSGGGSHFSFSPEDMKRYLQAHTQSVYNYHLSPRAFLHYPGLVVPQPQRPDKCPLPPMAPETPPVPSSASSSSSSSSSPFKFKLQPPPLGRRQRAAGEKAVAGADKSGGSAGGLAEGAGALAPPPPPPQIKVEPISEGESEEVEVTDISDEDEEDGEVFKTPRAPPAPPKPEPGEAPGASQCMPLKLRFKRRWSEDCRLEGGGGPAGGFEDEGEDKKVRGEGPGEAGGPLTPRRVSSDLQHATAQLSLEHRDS
How it was run: as §1

[15] = molecular target: T10, ETV3L (Homo sapiens, UniProt Q6ZN32 1-361)
T10 sequence: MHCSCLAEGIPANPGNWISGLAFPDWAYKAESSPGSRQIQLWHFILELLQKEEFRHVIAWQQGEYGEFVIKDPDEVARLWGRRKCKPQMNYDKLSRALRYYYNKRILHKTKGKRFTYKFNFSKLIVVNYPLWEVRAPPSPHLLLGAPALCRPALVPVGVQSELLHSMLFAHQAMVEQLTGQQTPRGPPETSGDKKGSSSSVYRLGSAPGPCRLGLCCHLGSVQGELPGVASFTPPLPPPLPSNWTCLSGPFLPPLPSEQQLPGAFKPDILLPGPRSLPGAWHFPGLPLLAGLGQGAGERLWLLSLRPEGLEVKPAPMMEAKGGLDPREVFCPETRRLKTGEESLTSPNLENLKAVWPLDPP
How it was run: as §1

[16] = molecular target: T11, ETV7 (Homo sapiens, UniProt Q9Y603 1-341)
T11 sequence: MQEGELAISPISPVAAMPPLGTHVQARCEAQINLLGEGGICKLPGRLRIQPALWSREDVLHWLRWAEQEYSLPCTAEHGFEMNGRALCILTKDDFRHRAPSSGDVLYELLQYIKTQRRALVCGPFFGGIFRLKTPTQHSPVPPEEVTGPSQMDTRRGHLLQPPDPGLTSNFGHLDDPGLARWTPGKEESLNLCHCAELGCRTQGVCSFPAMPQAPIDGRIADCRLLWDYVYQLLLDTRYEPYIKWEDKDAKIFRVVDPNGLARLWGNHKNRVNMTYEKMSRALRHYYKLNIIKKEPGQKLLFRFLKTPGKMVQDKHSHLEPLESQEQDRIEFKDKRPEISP
How it was run: as §1

[17] = molecular target: T12, ETV3 (Homo sapiens, UniProt P41162-2 1-143)
T12 sequence: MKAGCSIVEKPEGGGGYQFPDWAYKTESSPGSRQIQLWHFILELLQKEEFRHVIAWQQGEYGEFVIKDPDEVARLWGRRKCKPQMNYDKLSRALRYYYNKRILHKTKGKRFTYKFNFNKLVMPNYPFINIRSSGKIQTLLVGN
How it was run: as §1

[18] = molecular target: ETV6 (Homo sapiens, UniProt P41212 1-452)
ETV6, sequence (P41212 whole entry): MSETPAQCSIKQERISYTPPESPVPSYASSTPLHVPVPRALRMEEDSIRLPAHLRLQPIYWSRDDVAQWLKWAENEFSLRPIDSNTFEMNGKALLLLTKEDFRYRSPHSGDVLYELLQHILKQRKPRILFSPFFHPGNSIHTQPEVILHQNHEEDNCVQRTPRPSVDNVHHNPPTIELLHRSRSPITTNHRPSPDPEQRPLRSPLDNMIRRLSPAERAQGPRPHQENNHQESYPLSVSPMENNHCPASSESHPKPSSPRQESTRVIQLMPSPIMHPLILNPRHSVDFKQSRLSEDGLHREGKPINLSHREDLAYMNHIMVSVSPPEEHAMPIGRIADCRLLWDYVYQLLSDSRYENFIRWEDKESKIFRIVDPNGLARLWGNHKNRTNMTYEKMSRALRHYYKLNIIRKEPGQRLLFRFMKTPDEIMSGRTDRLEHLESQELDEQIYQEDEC
How it was run: as §1

## GCCGCT
[1]
  binding signal: 1.09 fold enrichment (6-mer frequency, TF over GST control)
[2]
  binding signal: 1.08 fold enrichment (6-mer frequency, TF over GST control)
[3]
  binding signal: 1.07 fold enrichment (6-mer frequency, TF over GST control)
[4]
  binding signal: 1.12 fold enrichment (6-mer frequency, TF over GST control)
[5]
  binding signal: 1.04 fold enrichment (6-mer frequency, TF over GST control)
[6]
  binding signal: 1.12 fold enrichment (6-mer frequency, TF over GST control)
[7]
  binding signal: 1.1 fold enrichment (6-mer frequency, TF over GST control)
[8]
  binding signal: 1.06 fold enrichment (6-mer frequency, TF over GST control)
[9]
  binding signal: 1.19 fold enrichment (6-mer frequency, TF over GST control)
[10]
  binding signal: 1.14 fold enrichment (6-mer frequency, TF over GST control)
[11]
  binding signal: 1.1 fold enrichment (6-mer frequency, TF over GST control)
[12]
  binding signal: 1.1 fold enrichment (6-mer frequency, TF over GST control)
[13]
  binding signal: 1.15 fold enrichment (6-mer frequency, TF over GST control)
[14]
  binding signal: 1.23 fold enrichment (6-mer frequency, TF over GST control)
[15]
  binding signal: 1.01 fold enrichment (6-mer frequency, TF over GST control)
[16]
  binding signal: 1.05 fold enrichment (6-mer frequency, TF over GST control)
[17]
  binding signal: 1.03 fold enrichment (6-mer frequency, TF over GST control)
[18]
  binding signal: 1.04 fold enrichment (6-mer frequency, TF over GST control)
